D1 potentiator: potentiators of human D1 dopamine receptor; HEK293 TREx D1 cells, calcium flux, dopamine EC20 potentiation; potentiation, % at 10 µM; P21728; hit rate 0.036% among 360,000; in the data active = potentiation above about 30%; also: 0% is about no effect
D1 antagonist: human D1 dopamine receptor antagonism. P21728. hit rate 3.2% among 360,000. HEK293 TREx D1 cells, calcium flux, dopamine EC80; hits give low values. activity change, negative = inhibition, % at 10 µM; in the data active = activity change below about -30%; also: % is scaled to controls: 0 for no effect and ±100 for the full control effect
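HEK293 T-REx cells expressing inducible, force-coupled D1 receptor; no-wash Ca dye, 30–90 min RT. Cmpd → 180 s read at 1 Hz → EC80 DA → 180 s read.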
TRHR PAM: allosteric enhancers of human TRH receptor; P34981; TRHR cells, fluo-8 calcium fluorescence, EC20 TRH enhancement; enhancement, % at 2 µM; hit rate 0.66% among 360,000; AID 493056; in the data active = enhancement above about 30%; also: 0% is about no effect
Target sequence (P34981 whole entry, looked up): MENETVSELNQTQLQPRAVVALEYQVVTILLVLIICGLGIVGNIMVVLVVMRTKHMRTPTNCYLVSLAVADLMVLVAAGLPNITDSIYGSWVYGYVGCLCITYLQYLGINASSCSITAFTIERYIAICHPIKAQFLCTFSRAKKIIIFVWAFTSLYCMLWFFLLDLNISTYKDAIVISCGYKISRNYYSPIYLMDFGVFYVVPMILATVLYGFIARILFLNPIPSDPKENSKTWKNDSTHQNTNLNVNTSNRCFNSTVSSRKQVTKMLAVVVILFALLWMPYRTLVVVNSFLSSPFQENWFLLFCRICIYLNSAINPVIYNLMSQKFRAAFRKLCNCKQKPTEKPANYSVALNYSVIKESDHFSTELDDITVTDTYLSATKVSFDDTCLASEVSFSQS
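TRHR-expressing cells loaded with fluo-8 calcium dye were read kinetically (ex 480/em 530) during compound addition, then stimulated with an EC20 of TRH (10 nM final). Enhancement of the Gq-mediated intracellular calcium response was scored.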
TRHR ag: TRH receptor (human) agonism. activation, % at 2 µM. TRHR cells, calcium flux fluo-8, FDSS agonist mode. hit rate 0.18% among 360,000. P34981; also: 0% is about no effect
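Steps: seed TRHR cells overnight; add fluo-8 no-wash Ca dye, RT 30 min–1.5 h; record 10 s baseline; pin-transfer compounds; monitor fluorescence 1 cycle/s for the agonist window. Calcium increases flag candidate agonists.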
D1 agonist: activates the human D1 dopamine receptor; P21728; HEK293 T-REx D1 cells, calcium flux, agonist mode; activation, % at 2 µM; hit rate 1% among 360,000; AID 504660; also: 0% is about no effect
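Tetracycline-induced HEK293 TREx D1 cells, force-coupled to calcium signalling, were dye-loaded with a no-wash calcium kit. Compound was pin-added after a 10 s baseline. Fluorescence was read kinetically at 1 cycle/s for 180 s, with calcium rises flagged as agonism.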
* = called active by the depositor; . = not tested or not shown; ! = not active in a repeat. Hits are enriched below; roughly 4.6% of the tested compounds scored in any of these assays. Rule as the data show it, unless noted: active = activation above about 30%; inactive = the rest.

SMILES	D1 potentiator	D1 antagonist	TRHR PAM	TRHR ag	D1 agonist
O=C(NCCc1ccccc1)C1CCN(C2CCN(Cc3ccco3)CC2)CC1	3	-35*	-5	1	2
Cc1cc(C)cc(-n2c(SCC(=O)N3CCc4ccccc43)nc3c([nH]c4ccccc43)c2=O)c1	-2	-4	-5	0	1
COc1ccc(C(=O)N=C2SC3CS(=O)(=O)CC3N2Cc2ccc(OC)c(OC)c2)cc1 (stereo not given)	2	-10	-2	1	7
N#Cc1ccc(Sc2ccccn2)c([N+](=O)[O-])c1	-2	-60*	2	1	4
O=C(Nc1cccc(Cl)c1)Nc1cccc(Cl)c1	-22	-49*	-2	2	19
COC(=O)c1ccc(CN2CCN(C3CCCCC3)C(CCO)C2)cc1 (stereo not given)	-1	0	20	-1	-1
O=C(Nc1ccc(F)cc1)C1CCN(S(=O)(=O)c2cccs2)CC1	-1	-40*	-6	-1	13
COc1ccc(OC)c(NC2=C(c3ccccc3)C(=O)c3ccccc32)c1	-1	-8	-12	0	1
Cc1nn(-c2ccccc2)c(Cl)c1CN(C(=O)CCl)c1ccc(Cl)cc1	-8	-57*	-18	-1	2
COc1ccc(/C=N/Nc2ncnc3sc(C)c(C)c23)cc1	-5	-9	15	1	2
COc1ccc(NC(=O)c2cnn(-c3ccc(C)cc3)c2-n2cccc2)cc1Cl	-4	-31*	-2	1	4
CC(=O)N1N=C(c2ccc(C)cc2)OC1c1cccnc1 (stereo not given)	-2	-32*	1	0	1
O=C(O)CCCn1cc(NC(=O)COc2ccccc2F)cn1	1	-39*!	1	-1	8
CCCCn1c(O)c(N=Nc2ccccc2O)c2ccccc21	2	-1	-6	9	30*
Cc1ccc(C)c(N2CCN(CCCNC(=O)Cn3cc4c(n3)CCC(C)C4)CC2)c1 (stereo not given)	-6	-2	7	0	48*
Cc1cc(OCc2cc(C(=O)N(C)CCCN3CCOCC3)no2)cc(C)c1Cl	-18	-16	5	0	35*
Cc1ccc(C(=O)Nc2ccc3c(c2)CCC3)cc1	8	-3	35*	-2	0
O=C(NNC(=S)NC(=O)c1cccc([N+](=O)[O-])c1)c1ccc(O)cc1	-2	1	-2	0	1
CCc1ccc(N=Nc2ccc(O)c3[nH]cnc23)cc1	1	.	7	10	40*
Cc1c(NC(=O)c2sc3ccccc3c2Cl)cccc1-c1nc2ccccc2o1	2	2	4	0	-1
CCNC(=O)COc1ccc(Br)cc1Cl	-3	-13	-3	0	0
CNc1ccc2c3c(cccc13)C(=O)N(C)C2=O	-18	-38*	47*	262*	338*
CCCS(=O)(=O)N1CC(=O)N(c2ccc(C)c(Cl)c2)C(C)(C(=O)NC2CCCCCC2)C1 (stereo not given)	4	-1	-11	-1	2
COc1cccc(CNC(=O)c2ccc(-n3c(C)cc4c3CCC(C)C4)cc2)c1 (stereo not given)	-1	-7	13	0	-2
Cc1ccccc1CNC(=O)C(=O)NCC(c1ccco1)S(=O)(=O)c1ccc(F)cc1 (stereo not given)	-1	.	-4	0	7
SMILES	D1 potentiator	D1 antagonist	TRHR PAM	TRHR ag	D1 agonist
COc1ccc(NC(=O)Cn2cc(S(=O)(=O)N3CCN(c4ccccc4F)CC3)c3ccccc3c2=O)cc1Cl	1	5	-4	2	4
Cc1ccc(NC(=O)C(C)N2C(=O)c3ccccc3C2=O)cc1S(=O)(=O)N1CCOCC1 (stereo not given)	-5	-42*	-8	0	4
Cc1cc(CNC(=O)C2CCC(=O)N(CCc3cccc(F)c3)C2)nn1C (stereo not given)	-1	1	8	1	2
O=C(NC1CCCc2c1cnn2-c1ccc(F)cc1F)c1ccccn1 (stereo not given)	-3	3	1	0	3
Cc1ccc(NCc2nnc(SCC(=O)N(Cc3ccccc3)C(C)(C)C)o2)c(C)c1	-3	-45*	-3	0	1
O=C(CSc1ncn[nH]1)Nc1ccc(Br)cc1F	1	-36*	-4	-1	1
Cc1ccc(C)n1-c1c(C(=O)NCCCN2CCN(c3ccc(F)cc3)CC2)sc2ncccc12	-5	-56*	2	-1	1
COc1ccc(-c2nc(CSCC(=O)NCCc3ccc(OC)c(OC)c3)c(C)o2)cc1	1	10	-4	0	2
Cc1cc(C(=O)OCC(=O)NC(=O)c2cccn2C)c2ccccc2n1	-4	17	-10	-1	45*
Cc1cccc(N(C)c2nc3ccccc3c3nnc(C)n23)c1	-4	-8	-1	0	19
Cc1ccc(C(NC(=O)N2CCOCC2)C(Cl)Cl)cc1F (stereo not given)	0	-8	1	-1	1
C=CCc1ccccc1OCCNCCCOC	-10	-46*	7	0	8
COc1ccc(/C=C/C(=O)OCC(=O)Nc2cccc(C(C)=O)c2)cc1	11	2	37*	0	5
Cc1ccc(C(CC(=O)c2ccc(Cl)cc2)C(=O)O)cc1 (stereo not given)	-3	13	1	0	2
Cc1nnc(SCc2cc([N+](=O)[O-])cc3c2OCOC3)n(N)c1=O	-6	-42*	8	0	2
O=C(CN1C(=O)COc2ccc(S(=O)(=O)N3CCOCC3)cc21)NCc1ccc(Cl)cc1	1	-14	-7	0	2
COc1cc(CNCCN2CCOCC2)ccc1OCC(=O)NC(C)(C)C	-21	-1	7	0	32*
O=C(Nc1cccc(OCc2cc(=O)n3c4c(sc3n2)CCCC4)c1)c1ccc(F)cc1	-6	-31*	4	-2	-1
OCCNCc1ccc(OCc2ccc(Cl)cc2Cl)cc1	-4	4	10	2	30
CCSC1=NCCN1S(=O)(=O)c1ccc2ccccc2c1	-3	-31*	-7	-1	1
c1ccc(Nc2nc3ccccc3o2)cc1	-2	3	3	1	-1
COc1ccc(-c2nc(SCC(=O)Nc3ccc4c(c3)OCCO4)c(-c3ccc(C)cc3)[nH]2)cc1OC	-5	-6	-2	-1	5
COc1ccc(Nc2cc(C(=O)NCCCN3CCN(c4ccc(OC)cc4)CC3)c3ccccc3n2)cc1	-3	-3	-3	-1	15
O=C(O)c1cn(-c2ccc(F)cc2)c2cc(Cl)c(F)cc2c1=O	4	-4	0	0	2
Cc1cc(C)c2c(CC(=O)Nc3ccc(S(=O)(=O)N4CCCC(C)C4)cc3)coc2c1 (stereo not given)	1	2	4	1	3
